# Source: PubChem (several laboratories)
# ATG4B inh: ATG4B protease inhibitors, primary screen, biochemical, fluorescence, uHTS; inhibition, % at 8.33 µM; ATG4B cleavage of LC3-PLA2, NBD-HPC fluorescence, 1 h; Cysteine protease ATG4B (Homo sapiens), Q9Y4P1; 340,000 tested, 0.51% active; in the data active means inhibition above about 40%
# Target sequence (Q9Y4P1 whole entry, looked up): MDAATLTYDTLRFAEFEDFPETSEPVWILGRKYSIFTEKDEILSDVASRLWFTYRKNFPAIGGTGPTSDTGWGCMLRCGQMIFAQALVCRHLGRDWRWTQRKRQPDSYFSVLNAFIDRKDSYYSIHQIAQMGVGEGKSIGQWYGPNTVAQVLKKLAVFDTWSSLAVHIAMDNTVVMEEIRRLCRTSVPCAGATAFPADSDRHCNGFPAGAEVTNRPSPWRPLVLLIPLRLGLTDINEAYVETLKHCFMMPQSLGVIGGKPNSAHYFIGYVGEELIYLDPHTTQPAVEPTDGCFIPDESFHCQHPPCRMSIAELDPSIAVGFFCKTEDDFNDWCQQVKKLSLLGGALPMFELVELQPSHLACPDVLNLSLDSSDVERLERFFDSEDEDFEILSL
# AI-2 QS modul: Vibrio harveyi AI-2 quorum sensing modulators, primary screen, JMH597 strain, luminescence/OD600 ratio. 300,000 tested, 0.4% active. activity change, % at 7.5 µM. Vibrio harveyi JMH597 AI-2 luminescence/OD600 ratio, 9 h; active compounds read low; strain lacks LuxN and CqsS sensors; 0 = neutral-control median; in the data active means activity change below about -75%, passing the limit was not always enough;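 further: luminescence divided by OD600 gain over 9 h not by final OD600 alone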
# Mot1-301 SUMO: yeast Mot1-301 growth rescue at high temperature, primary screen, SUMOylation pathway inhibitor project, S. cerevisiae, ATP luminescence, 38.5C; 320,000 tested, 1% active; AID 2716, 2010; S. cerevisiae Mot1-301 growth rescue; percent above DMSO median, 100 means doubled; growth rescue, % at 18.8 µM;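 active means every valid replicate shows activation above 250% relative to neutral control wells; inactive means the rest, any valid replicate at or below 250%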;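 further: OY570 slx delta 5 strain wells were the positive control but not used for scaling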
# V-ATPase pH: regulators of yeast V-ATPase proton pumping, primary screen, pHLuorin cytosolic pH fluorescence; S. cerevisiae; response, % at 10 µM; 350,000 tested, 0.37% active; in the data active means response mostly above about 7.3%, no sharp cut-off; inactive means mostly below about 5.4%; further: actives read high
# Efflux pump inh: inhibitors of Candida efflux pumps in yeast, primary screen, S. cerevisiae, Nile Red, multiplex. S. cerevisiae Candida pump triplex. inhibition, % at 10 µM. 330,000 tested, 0.44% active. AID 485275, 2010;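 active means plate passing quality check with inhibition over a set limit, or well fluorescence over plate mean plus 4 SD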;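 further: Nile Red retained in pooled yeast measured as flow cytometry median fluorescence; 0% = buffer negative control and 100% = Enniatin B positive control; higher means more Nile Red kept so more efflux inhibition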
# Numbers without * were called inactive; nt = not tested or not shown. In the library only some 2.5% were active in any assay of this set; here they are far more common.
SMILES,ATG4B inh,AI-2 QS modul,Mot1-301 SUMO,V-ATPase pH,Efflux pump inh
O=C(N/N=C\c1coc2ccccc2c1=O)c1ccco1,11,43,461*,3,0
CCc1nnc(NC(=O)COc2ccc3c(c2)OCO3)s1,-1,11,260*,-1,0
CCCCn1c(N)c(N(CCC(C)C)C(=O)CC2CCCC2)c(=O)[nH]c1=O,0,22,17,-2,0
CC(=O)NC(=S)Nc1ccc2oc(=O)ccc2c1,5,9,12,-4,0
CCC1(c2ccccc2)ON(c2c(Br)cccc2Br)C1=O (stereo not given),4,nt,718*,3,0
Oc1ccccc1-c1nc(NCc2ccco2)c2ccccc2n1,5,13,-9,9,0
COc1cc(NC(=O)C2CCCC2)c(OC)cc1Cl,-7,21,18,2,0
CCCNc1nc(NCC)nc(OC)n1,6,5,14,1,0
O=C(NCc1cccs1)c1ccc(CS(=O)(=O)c2ccc(Cl)cc2)o1,5,15,-16,-1,0
CCn1c(=S)[nH]c2c(c1=O)C(C)(C)Cc1ccccc1-2,7,14,nt,13*,nt
COCCNC(=O)C(c1cccs1)N(Cc1ccccc1)C(=O)Cn1nnc2ccccc21 (stereo not given),5,30,284*,4,0
Cc1ccc(C)c(OCC(=O)N(Cc2nnc(-c3ccccc3Cl)o2)C2CC2)c1,-11,46,-4,-1,0
CC(=O)Nc1nn(CC(C)C)c2nc3ccc(C)cc3cc12,nt,nt,nt,0,nt
Cc1ccc(S(=O)(=O)N2C[C@]3(O)C[C@@H]4C(=O)N(c5ccccc5)C(=O)[C@@H]4C[C@]3(OC(=O)NC3CCCC3)C2)cc1,nt,nt,nt,0,nt
Cc1ccc(NC(=O)NC2CC(=O)N(c3ccc4c(c3)OCCO4)C2)c(C)c1 (stereo not given),-13,16,4,0,0
COc1ccc(N(C(=O)c2ccco2)C(C(=O)NC2CCCC2)c2ccncc2)cc1OC (stereo not given),-1,17,275*,2,0
COc1ccc(S(=O)(=O)Nc2ccc3c(c2)C(=O)N([C@H](C)CO)C[C@H](C)[C@@H](CN(C)S(=O)(=O)c2c(C)noc2C)O3)cc1,-10,nt,3,1,0
Cc1cc(C)c(C(CC(=O)c2cccs2)C(C#N)C#N)c(C)c1 (stereo not given),-5,7,477*,1,0
CSc1nnc(Cc2cc(=O)[nH]c(=O)[nH]2)n1-c1cccc(C)c1,-12,25,352*,2,0
O=C1CC(N2CCN(C3CC(=O)N(CCc4ccccc4)C3=O)CC2)C(=O)N1CCc1ccccc1 (stereo not given),0,12,311,1,0
O=C(COc1ccc2cc(-c3ccccc3)c(=O)oc2c1)NCC1CCC(C(=O)O)CC1 (stereo not given),-16,14,988*,2,0
Nn1c(SCc2ccccc2)nnc1-c1ccccn1,4,-35,115,-2,0
COc1ccccc1NC(=O)COC(=O)c1ccc([N+](=O)[O-])s1,-8,-87*,-1,2,0
S=C(NCCc1ccccc1)NCCc1ccccc1,-1,-17,2,1,0
O=C(O)CC(NCc1ccco1)C(=O)OCCc1ccccc1 (stereo not given),2,14,-15,1,0
SMILES,ATG4B inh,AI-2 QS modul,Mot1-301 SUMO,V-ATPase pH,Efflux pump inh
CO[C@H]1C=CO[C@@]2(C)Oc3c(C)c(O)c4c(O)c(c5c(nc6cc(C)ccn65)c4c3C2=O)NC(=O)C(C)=CC=C[C@H](C)[C@H](O)[C@@H](C)[C@@H](O)[C@@H](C)[C@H](OC(C)=O)[C@@H]1C,nt,-219*,nt,nt,nt
Cc1ccc([C@@H]2CC=C(C(=O)O)[C@H](c3cccc(F)c3)N2S(=O)(=O)c2ccccc2C)cc1,-5,nt,280*,2,0
CN(C)S(=O)(=O)c1ccc(C(=O)OCC2CC2(Cl)Cl)cc1 (stereo not given),-1,-77*,21,3,0
COC(=O)c1ccc(CSc2nc3scc(-c4cccs4)c3c(=O)[nH]2)o1,54*,16,23,2,0
Cc1ccc(/C(N)=N/OC(=O)Cc2ccccc2)cc1,-2,-67,-3,-1,1
COc1ccc(CCNC(=S)N2CCN(S(=O)(=O)c3cccc(F)c3)CC2)cc1,-5,14,351*,7,0
Cc1cccc(-c2nnc(SCC(=O)c3ccc(O)cc3O)n2C)c1,-6,13,-8,2,0
O=C(CCNS(=O)(=O)c1ccc(Cl)cc1)N1CCN(c2ccccn2)CC1,-2,1,269*,-4,0
Cc1ccc(-n2nc3c(=O)n(CCCC(=O)NCCc4ccccc4)nc(C)c3c2C)cc1,-2,14,6,2,0
COc1ccc(CC(=O)N2CCc3cc(OC)c(OC)cc3C2)cc1,-4,13,-4,5,0
O=C(N/N=C/c1ccc([N+](=O)[O-])s1)c1ccncc1,-6,-87*,341,2,0
C#CCOCCOCCOCCNc1nc(N2CCN(C(=O)CCCCCCCCCCNC(=O)[C@@H](CCSC)n3cc(CCO)nn3)CC2)nc(N2CCN(C(=O)CCCCCCCCCCNC(=O)[C@H](CCCN=C(N)N)n3cc(C[C@@H](C)CC)nn3)CC2)n1,46*,nt,-8,2,0
CSc1ncnc2[nH]ccc12,-11,nt,nt,-1,nt
C#CCOCCOCCOCCNc1nc(N2CCN(C(=O)CCCCCCCCCCNC(=O)[C@H](CCCN=C(N)N)n3cc(C[C@@H](C)CC)nn3)CC2)nc(N2CCN(C(=O)CCCCCCCCCCNC(=O)[C@@H]([C@H](C)CC)n3cc(CCCCCN)nn3)CC2)n1,nt,nt,-16,nt,4.8*
CC(C)NC(=S)N/N=C1\CCCCC1C1CCCCC1 (stereo not given),5,33,-11,-3,0
Oc1[nH]c(N=C2N=c3ccccc3=N2)c2ccccc12,-5,14,293*,-92,0
O=C1CC(/C=C/c2ccc(Cl)cc2)=Nc2ccccc2N1,10,21,568*,-1,1
O=C(CCC(=O)c1ccc(F)cc1)Nc1cccc(C(F)(F)F)c1,-14,-78*,321,2,0
CCN(CC)c1ccc(CN2CCC(C(=O)NCc3ccc(C)cc3)CC2)cc1,-2,5,-8,3,0
COc1ccc(C(=O)NNC(=S)NC(=O)c2ccco2)cc1,-15,-149*,2,-3,0
